# According to the supplement of paper PMC8728848:
# The entries come from a sample that favours the strongest signals as a whole.
# Experiments:
# Test in all cases: glycan array binding signal (z-score within array); higher = stronger binding
# Details in all cases: glycan notation: IUPAC condensed, linker removed
# [1] = target: Gal6S(b1-3)GlcNAc6S
# Procedure, shortened: (§1)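 Glycan array data were curated from 3228 arrays in the Consortium for Functional Glycomics database and kept only where the protein sequence was available. Glycan names were converted to IUPAC-condensed notation, and columns mapping to the same glycan were averaged. The binding signal is a within-array Z-score, averaged across arrays of the same protein sequence at different concentrations or buffers and across linkers. Negative Z-scores can be read as non-binding.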
# [2] = target: GalNAc(a1-3)GalNAc(b1-3)Gal(a1-4)Gal(b1-4)GlcNAc
# Procedure, shortened: as §1
# [3] = target: Glc(a1-6)Glc(a1-6)Glc(a1-6)Glc
# Procedure, shortened: as §1
# [4] = target: GlcNAc(b1-2)Man(a1-3)[GlcNAc(b1-4)][GlcNAc(b1-2)Man(a1-6)]Man(b1-4)GlcNAc(b1-4)GlcNAc
# Procedure, shortened: as §1
# [5] = target: GlcNAc(b1-2)Man(a1-3)[GlcNAc(b1-4)][GlcNAc(b1-2)Man(a1-6)]Man(b1-4)GlcNAc(b1-4)[Fuc(a1-6)]GlcNAc
# Procedure, shortened: as §1
# [6] = target: GlcNAc(b1-2)[GlcNAc(b1-4)]Man(a1-3)[GlcNAc(b1-4)][GlcNAc(b1-2)[GlcNAc(b1-6)]Man(a1-6)]Man(b1-4)GlcNAc(b1-4)GlcNAc
# Procedure, shortened: as §1
# [7] = target: GlcNAc(b1-3)Gal(b1-3)GalNAc
# Procedure, shortened: as §1
# [8] = target: GlcNAc(b1-3)Gal(b1-4)GlcNAc
# Procedure, shortened: as §1
# [9] = target: GlcNAc(b1-3)Gal(b1-4)GlcNAc(b1-3)Gal(b1-4)GlcNAc(b1-2)[GlcNAc(b1-3)Gal(b1-4)GlcNAc(b1-3)Gal(b1-4)GlcNAc(b1-6)]Man(a1-6)[GlcNAc(b1-3)Gal(b1-4)GlcNAc(b1-3)Gal(b1-4)GlcNAc(b1-2)Man(a1-3)]Man(b1-4)GlcNAc(b1-4)[Fuc(a1-6)]GlcNAc
# Procedure, shortened: as §1
# [10] = target: GlcNAc(b1-3)Gal(b1-4)GlcNAc(b1-3)Gal(b1-4)GlcNAc(b1-3)Gal(b1-4)GlcNAc(b1-2)[GlcNAc(b1-3)Gal(b1-4)GlcNAc(b1-3)Gal(b1-4)GlcNAc(b1-3)Gal(b1-4)GlcNAc(b1-6)]Man(a1-6)[GlcNAc(b1-3)Gal(b1-4)GlcNAc(b1-3)Gal(b1-4)GlcNAc(b1-3)Gal(b1-4)GlcNAc(b1-2)Man(a1-3)]Man(b1-4)GlcNAc(b1-4)[Fuc(a1-6)]GlcNAc
# Procedure, shortened: as §1
# [11] = target: GlcNAc(b1-3)Gal(b1-4)GlcNAc(b1-3)Gal(b1-4)GlcNAc(b1-3)Gal(b1-4)GlcNAc(b1-3)Gal(b1-4)GlcNAc(b1-2)Man(a1-3)[GlcNAc(b1-3)Gal(b1-4)GlcNAc(b1-3)Gal(b1-4)GlcNAc(b1-3)Gal(b1-4)GlcNAc(b1-3)Gal(b1-4)GlcNAc(b1-2)Man(a1-6)]Man(b1-4)GlcNAc(b1-4)GlcNAc
# Procedure, shortened: as §1
# [12] = target: GlcNAc(b1-3)Gal(b1-4)GlcNAc(b1-3)Gal(b1-4)GlcNAc(b1-3)Gal(b1-4)GlcNAc(b1-3)Gal(b1-4)GlcNAc(b1-2)[GlcNAc(b1-3)Gal(b1-4)GlcNAc(b1-3)Gal(b1-4)GlcNAc(b1-3)Gal(b1-4)GlcNAc(b1-3)Gal(b1-4)GlcNAc(b1-6)]Man(a1-6)[GlcNAc(b1-3)Gal(b1-4)GlcNAc(b1-3)Gal(b1-4)GlcNAc(b1-3)Gal(b1-4)GlcNAc(b1-3)Gal(b1-4)GlcNAc(b1-2)Man(a1-3)]Man(b1-4)GlcNAc(b1-4)[Fuc(a1-6)]GlcNAc
# Procedure, shortened: as §1
# [13] = target: GlcNAc(b1-3)[GlcNAc(b1-6)]GalNAc
# Procedure, shortened: as §1
# [14] = target: Man(a1-2)Man(a1-2)Man(a1-6)[Man(a1-3)]Man
# Procedure, shortened: as §1
# [15] = target: Man(a1-2)Man(a1-3)[Man(a1-2)Man(a1-6)]Man(a1-6)[Man(a1-2)Man(a1-2)Man(a1-3)]Man
# Procedure, shortened: as §1
# [16] = target: Man(a1-3)[Man(a1-6)]Man(b1-4)GlcNAc(b1-4)GlcNAc
# Procedure, shortened: as §1
# [17] = target: Neu5Ac(a2-3)Gal(b1-3)GlcNAc(b1-2)[Neu5Ac(a2-3)Gal(b1-3)GlcNAc(b1-4)]Man(a1-6)[Neu5Ac(a2-3)Gal(b1-3)GlcNAc(b1-2)Man(a1-3)]Man(b1-4)GlcNAc(b1-4)GlcNAc
# Procedure, shortened: as §1
# [18] = target: Neu5Ac(a2-3)Gal(b1-4)[Fuc(a1-3)]GlcNAc
# Procedure, shortened: as §1
# [19] = target: Neu5Ac(a2-3)GalNAc(b1-4)GlcNAc
# Procedure, shortened: as §1
# [20] = target: Neu5Ac(a2-3)[GalNAc(b1-4)]Gal(b1-4)GlcNAc
# Procedure, shortened: as §1
# [21] = target: Neu5Ac(a2-6)Gal(b1-3)GlcNAc(b1-3)[Gal(b1-4)GlcNAc(b1-6)]Gal(b1-4)Glc
# Procedure, shortened: as §1
# [22] = target: Neu5Ac(a2-6)Gal(b1-4)GlcNAc
# Procedure, shortened: as §1
# [23] = target: Neu5Ac(a2-6)Gal(b1-4)GlcNAc(b1-2)Man(a1-3)[Man(a1-6)]Man(b1-4)GlcNAc(b1-4)GlcNAc
# Procedure, shortened: as §1
# [24] = target: Neu5Ac(a2-6)Gal(b1-4)GlcNAc(b1-3)Gal(b1-4)GlcNAc(b1-3)Gal(b1-4)GlcNAc(b1-2)Man(a1-3)[Neu5Ac(a2-6)Gal(b1-4)GlcNAc(b1-3)Gal(b1-4)GlcNAc(b1-3)Gal(b1-4)GlcNAc(b1-2)Man(a1-6)]GalNAc
# Procedure, shortened: as §1
# [25] = target: Neu5Ac(a2-6)Gal(b1-4)GlcNAc(b1-6)[Gal(b1-3)GlcNAc(b1-3)]Gal(b1-4)Glc
# Procedure, shortened: as §1
# [26] = target: Neu5Ac(a2-6)GalNAc(b1-4)GlcNAc6S
# Procedure, shortened: as §1
# [27] = target: Neu5Ac(b2-6)GalNAc
# Procedure, shortened: as §1
# [28] = target: Neu5Gc(a2-3)Gal(b1-4)GlcNAc
# Procedure, shortened: as §1
binder,measurement,setting,value
LlpA (Burkholderia cenocepacia) (protein) MGSSHHHHHHSSGLVPRGSHKILGSNETLSAGNVVYSDNGQYHLAMQTDGNLVVYGPTGAVWQSQTSGSGGNRAVMQGDGNLVIYRADNTAAWSSKTAHPGAFLAVQDDGNVVIYWPRPAWASNTSDPATQQSAESKYLASGSTMSAGQTVTVAQYMLVFQADGNLVLYKNGGNPIWSTGTQGKGATYAVMQSDGNFVIYAGSTALWSTKTNGANGAQLVLQSDGNLVIYAPTAAWSTKFGLVTAPTSTSTSNNGPGSGICVGVCPPHPLNGNPFSPVGVGTTGLGFPTPGYPGAAF,glycan array binding signal (z-score),[1],-0.227
same,glycan array binding signal (z-score),[2],-0.419
same,glycan array binding signal (z-score),[3],0.011
same,glycan array binding signal (z-score),[4],0.686
same,glycan array binding signal (z-score),[5],-0.623
same,glycan array binding signal (z-score),[6],-0.839
same,glycan array binding signal (z-score),[7],0.088
same,glycan array binding signal (z-score),[8],-0.175
same,glycan array binding signal (z-score),[9],1.97
same,glycan array binding signal (z-score),[10],2.12
same,glycan array binding signal (z-score),[11],1.56
same,glycan array binding signal (z-score),[12],1.97
same,glycan array binding signal (z-score),[13],0.522
same,glycan array binding signal (z-score),[14],-0.239
same,glycan array binding signal (z-score),[15],0.07
same,glycan array binding signal (z-score),[16],-0.516
same,glycan array binding signal (z-score),[17],0.118
same,glycan array binding signal (z-score),[18],-0.785
same,glycan array binding signal (z-score),[19],-0.208
same,glycan array binding signal (z-score),[20],-0.447
same,glycan array binding signal (z-score),[21],-0.697
same,glycan array binding signal (z-score),[22],-0.538
same,glycan array binding signal (z-score),[23],0.308
same,glycan array binding signal (z-score),[24],1.99
same,glycan array binding signal (z-score),[25],0.132
same,glycan array binding signal (z-score),[26],0.676
same,glycan array binding signal (z-score),[27],-0.883
same,glycan array binding signal (z-score),[28],-0.079
